Data reported in PubChem BioAssay (NCI).
This is part of a sample that, as a whole, favours compounds with a hit. Of some 83,000 tested, about 20% had one in any assay.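 Values shown are percent growth following 48 h exposure of cells in 96-well plates to a single concentration of compound; below 10 was considered active.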 Values without a mark were called inactive. The source made the active and inactive calls.

Experiments:
Assay in all cases: NCI-60 one-dose screen, 48 h (100 = growth as untreated, 0 = no growth, -100 = all killed)
Details in all cases: 10 µM unless noted
[1] = tested on: EKVX NSCLC
[2] = tested on: SN12C renal
[3] = tested on: UO-31 renal
[4] = tested on: TK-10 renal
[5] = tested on: ACHN renal
[6] = tested on: CAKI-1 renal
[7] = tested on: A498 renal
[8] = tested on: CCRF-CEM leukemia
[9] = tested on: MOLT-4 leukemia

Fc1ccc(Nc2ccc3cc(OCCCN4CCOCC4)ccc3n2)cc1F
growth [1]: 61.2%
growth [2]: 68.4%
growth [3]: 19.5%
growth [4]: 66.6%
growth [5]: 67.2%
growth [6]: 70.7%
growth [7]: 36.8%
growth [8]: 75.4%
growth [9]: 61.9%

CC(/C=N/NC(=O)c1cc(-c2ccco2)[nH]n1)=C\c1ccccc1
growth [1]: 89.2%
growth [2]: 95%
growth [3]: 96.8%
growth [4]: 123%
growth [5]: 93.1%
growth [6]: 80.8%
growth [7]: 110%
growth [8]: 92.3%
growth [9]: 96.6%

COc1ccc(-c2cncnc2N)cc1OC
growth [2]: 109%
growth [4]: 111%
growth [5]: 104%
growth [6]: 101%
growth [7]: 87.8%
growth [8]: 95.9%
growth [9]: 105%

C[C@@H]1C(=O)N(C[C@H](Cc2ccccc2)N(Cc2ccccc2)Cc2ccccc2)[C@]1(Cc1ccccc1)C(=O)OC(C)(C)C
growth [1]: 53.2%
growth [2]: 56.8%
growth [3]: 41.2%
growth [4]: 50.5%
growth [6]: 55.2%
growth [7]: 8.49% (active)
growth [8]: 70%
growth [9]: 63.8%

COC(=O)/C(=C\c1ccc(OC)cc1)C(=O)N1c2ccccc2Sc2ccccc21
growth [1]: 59.3%
growth [2]: 71.1%
growth [3]: 52.6%
growth [4]: 92.9%
growth [6]: 29.4%
growth [7]: 7.6% (active)
growth [8]: 43.1%
growth [9]: 34.5%

CC(C)(C)OC(=O)N1Cc2cc3ccccc3nc2C1CO (configuration not stated)
growth [1]: 92.9%
growth [2]: 98.9%
growth [4]: 106%
growth [5]: 111%
growth [6]: 53.2%
growth [7]: 97.1%
growth [9]: 128%

CN1CCN(CCCOc2ccc3nc(Nc4cc(Cl)cc(Cl)c4)ccc3c2)CC1
growth [1]: -21.5% (active)
growth [2]: -17.7% (active)
growth [3]: -87.6% (active)
growth [5]: -98.8% (active)
growth [6]: -32.6% (active)
growth [7]: -18.6% (active)
growth [8]: -52.5% (active)
growth [9]: -67.8% (active)

O=C1CSC(c2ccc(O)cc2)N1c1nnc(Cn2cnnc2)o1 (configuration not stated)
growth [1]: 99.1%
growth [2]: 85.9%
growth [3]: 91.9%
growth [4]: 131%
growth [5]: 108%
growth [7]: 99.9%
growth [8]: 49.1%
growth [9]: 58.7%

CCn1nc(C#Cc2c(C)ccc3c(Nc4ccc(Cl)cc4)nccc23)c2c(N)ncnc21
growth [1]: 36.6%
growth [2]: 15.6%
growth [3]: 8.45% (active)
growth [4]: 16.8%
growth [6]: 18.8%
growth [7]: 11.7%
growth [8]: 10.5%
growth [9]: 20.9%

N=C(N)c1ccc(-c2ccc(-c3ccc(Cl)cc3Cl)o2)cc1
growth [1]: 58.5%
growth [2]: -78.3% (active)
growth [3]: -83.8% (active)
growth [4]: 30.5%
growth [8]: 0.678% (active)
growth [9]: -29.2% (active)

N#C/C(=C\c1ccc(Br)cc1)n1nnc2cc(Cl)c(Cl)cc21
growth [1]: 59.6%
growth [2]: 35%
growth [4]: 59.6%
growth [5]: 41%
growth [8]: 8.21% (active)
growth [9]: 6.13% (active)

Nc1ccn(C2OC(F)(CO)C(O)C2F)c(=O)n1 (configuration not stated)
growth [1]: 81.4%
growth [2]: 36.4%
growth [4]: 75.8%
growth [5]: 2.4% (active)
growth [6]: 35.6%
growth [7]: 50.2%
growth [8]: 25%
growth [9]: 18.8%

O=C(/C=C/c1ccccc1)c1ccc2ccccc2c1
growth [1]: 86.7%
growth [2]: 99.7%
growth [3]: 73.9%
growth [4]: 44.4%
growth [5]: 16.2%
growth [7]: 93.5%
growth [8]: 23%
growth [9]: 74.5%

CN(C)c1ccc2cc(-c3ccccc3F)c(N)nc2c1
growth [1]: 31.1%
growth [2]: 54.9%
growth [3]: 34%
growth [5]: 41.2%
growth [6]: 37.5%
growth [7]: -7.09% (active)
growth [8]: 45.7%
growth [9]: 35.1%

COc1ccc(-c2c(N)n[nH]c2-c2ccccc2O)cc1OC
growth [1]: 92.4%
growth [2]: 104%
growth [3]: 62.6%
growth [4]: 98.5%
growth [6]: 21.6%
growth [7]: 118%
growth [8]: 81.8%
growth [9]: 97%

CC(=O)Nc1nccs1
growth [1]: 92.2%
growth [2]: 97.2%
growth [3]: 84.7%
growth [4]: 99.9%
growth [5]: 98.1%
growth [7]: 73.6%
growth [8]: 96.4%
growth [9]: 103%

CCn1c(Sc2nnc(NC(=O)CSC(=S)N3CCCCC3)s2)nc2c1c(=O)n(C)c(=O)n2C
growth [1]: 88.5%
growth [2]: 96.6%
growth [4]: 95.8%
growth [5]: 77.5%
growth [6]: 47.7%
growth [8]: 84.7%
growth [9]: 97.6%

Clc1ccc(-c2nnc(Cn3ccnc3)o2)cc1
growth [1]: 104%
growth [2]: 90.1%
growth [3]: 87%
growth [4]: 128%
growth [6]: 82.3%
growth [7]: 96.1%
growth [8]: 107%
growth [9]: 96.5%

O=C(O)c1ccccc1C(=O)Nc1ccc(Cl)cc1
growth [1]: 96.2%
growth [2]: 102%
growth [3]: 84.6%
growth [5]: 94.9%
growth [6]: 74.1%
growth [7]: 108%
growth [8]: 110%
growth [9]: 71.2%

O=c1[nH]nc(-c2ccc(Cl)cc2)cc1Cc1ccccc1
growth [1]: 86%
growth [2]: 103%
growth [3]: 61.7%
growth [4]: 109%
growth [5]: 92.7%
growth [7]: 110%
growth [8]: 81.6%
growth [9]: 79.6%

O=C(Nc1ccccn1)[C@H](O)[C@@H](O)C(=O)N1CCOCC1
growth [1]: 109%
growth [2]: 97.3%
growth [4]: 96.2%
growth [5]: 112%
growth [6]: 105%
growth [7]: 108%
growth [8]: 98.6%
growth [9]: 105%

Cc1nc(Nc2ccc(NC(=S)Nc3ccccc3)cc2)nc2nc(Nc3cccc(Cl)c3)[nH]c(=O)c12
growth [1]: 119%
growth [2]: 97.4%
growth [3]: 96.4%
growth [4]: 142%
growth [5]: 96.7%
growth [7]: 91.3%
growth [8]: 81.2%
growth [9]: 64.9%

COc1ccc(/C=C2\C=C(c3ccccc3)N(CCc3ccccc3)C2=O)cc1OC
growth [1]: 56.1%
growth [2]: 53%
growth [4]: -3.91% (active)
growth [5]: -32.5% (active)
growth [6]: 62%
growth [7]: -75.4% (active)
growth [8]: 57.6%
growth [9]: 34%

Cc1nc(Nc2ccc(NC(=S)Nc3ccccc3)cc2)nc2nc(SCc3ccccc3)[nH]c(=O)c12
growth [1]: 99.2%
growth [2]: 93.6%
growth [3]: 86%
growth [4]: 199%
growth [7]: 102%
growth [8]: 92.3%
growth [9]: 87.4%

N[C@H]1CCC[C@@H]1NCCCCN1C(=O)c2cccc3cccc(c23)C1=O
growth [1]: 84.6%
growth [2]: 63.9%
growth [3]: 60.3%
growth [4]: 65.8%
growth [5]: 44.9%
growth [7]: 40.5%
growth [8]: 84.5%
growth [9]: 20.2%

C(=C\c1nc2ccccc2[nH]1)/c1nc2ccccc2[nH]1
growth [2]: 100%
growth [3]: 81.8%
growth [4]: 143%
growth [5]: 93.3%
growth [6]: 96.6%
growth [7]: 83.7%
growth [8]: 93.5%
growth [9]: 80.4%

CCOc1ccc2nc(-c3cccc(OCC(=O)NC(C)C)c3)nc(Nc3ccc(-c4cn[nH]c4)cc3)c2c1
growth [1]: 9.24% (active)
growth [2]: 18.6%
growth [3]: -13.3% (active)
growth [5]: 7.49% (active)
growth [6]: 27.7%
growth [7]: 46.7%
growth [8]: 20.4%
growth [9]: 5.6% (active)

CCOC(=O)C1C(=O)C=C(c2cnccn2)CC1c1ccc(OC)c(OC)c1 (configuration not stated)
growth [1]: 101%
growth [2]: 100%
growth [3]: 87.4%
growth [4]: 87.8%
growth [7]: 119%
growth [8]: 82.2%
growth [9]: 73.2%

CC(=O)Nc1ccc(-c2cc3c(NCc4ccc(F)cc4)ncnc3s2)cc1
growth [1]: 67.5%
growth [2]: 72.6%
growth [3]: 62.2%
growth [4]: 70.5%
growth [6]: 61.6%
growth [7]: 61.9%
growth [8]: 96.3%
growth [9]: 95.3%

C[C@H]1[C@H]2C3=CC[C@@H]4[C@@]5(C)C/C(=C/c6ccncc6)C(=O)C(C)(C)[C@@H]5CC[C@@]4(C)[C@]3(C)CC[C@@]2(C(=O)N2CCN(C)CC2)CC[C@@H]1C
growth [1]: 78.3%
growth [2]: 78.9%
growth [4]: 86.1%
growth [5]: 91%
growth [6]: 75.1%
growth [7]: 93.9%
growth [8]: 64.7%
growth [9]: 52.1%

O=C(CC1Sc2ccccc2NC1=O)NNc1ccc(F)cc1 (configuration not stated)
growth [1]: 75.9%
growth [2]: 89.5%
growth [3]: 48.4%
growth [4]: 121%
growth [5]: 56.4%
growth [7]: 91.7%
growth [8]: 7.39% (active)
growth [9]: 45.8%

O=C1CSC(c2ccccc2Cl)N1c1nnc(Cn2cnnc2)o1 (configuration not stated)
growth [1]: 60.7%
growth [2]: 82%
growth [3]: 66.4%
growth [4]: 91.1%
growth [5]: 73.6%
growth [7]: 75.5%
growth [8]: 43.4%
growth [9]: 20.2%

COc1cc2oc(-c3cccc(C(=O)Nc4ccc(C)cc4)c3)cc(=O)c2c(OC)c1OC
growth [2]: 31.6%
growth [3]: 44.3%
growth [4]: 53.3%
growth [5]: 34.2%
growth [6]: 2.16% (active)
growth [7]: 6.03% (active)
growth [8]: 34.7%
growth [9]: 54.7%
